Assay [1] in a line: binders of probe aFSTL3 on microarray, primary screen, stem cell growth factor project, biochemical, small-molecule microarray, fluorescence 635/667 (AID 1064).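 Further: measures binding of the biotinylated anti-FSTL3 antibody to printed compounds.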 The following applies: higher = more signal.
Assay [2] in a line: binders from COS7 lysate, DM2A8 probe, primary screen, torsin A project, cell lysate, small-molecule microarray, fluorescence 635/667 (AID 1065). Conditions: higher = more signal, COS7 lysate expressing mutant human TOR1A.
Assay [3] in a line: binders of probe aFGF2 on microarray, primary screen, stem cell growth factor project, biochemical, small-molecule microarray, fluorescence 635/667 (AID 1067).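 Further: measures binding of biotinylated aFGF2 protein to printed compounds on slides; z-score merges feature fluorescence and signal-to-noise across triplicate slides.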 The following applies: higher = more signal.
A short description of assay [4]: binders of probe aFGF10 on microarray, primary screen, stem cell growth factor project, biochemical, small-molecule microarray, fluorescence 635/667 (AID 1071).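 Further: score merges 667 nm spot intensity and signal to noise from triplicate slides.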 Conditions: higher = more signal.
For assay [5], the target named is Neurogenic locus notch homolog protein 2 (Homo sapiens) (UniProt Q04721). Nature of the assay: Notch2 binders on small-molecule microarrays, primary screen, biochemical, small-molecule microarray, 635 nm fluorescence, stem cell growth factors (AID 1073). The following applies: Notch2 binding, higher = more signal.
The target in assay [6] is Pro-neuregulin-1, membrane-bound isoform (Homo sapiens) (UniProt Q02297). Nature of the assay: NRG1 binders on small-molecule microarrays, primary screen, psychiatric disease protein project, biochemical, small-molecule microarray, fluorescence 635/667 (AID 1075).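 Further: score combines 667 nm spot fluorescence with signal to noise.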 Conditions: NRG1 binding, 635 nm fluorescence, higher = more signal.
Assay [7] has as its system Neuregulin-1 EGF-like domain. The assay is described as follows: binders of neuregulin-1 EGF-like domain, primary screen, biochemical, small-molecule microarray, 635 nm fluorescence (AID 1081).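 Further: binding of the protein to compounds printed on small-molecule microarray slides.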 Conditions: small-molecule microarray binding, higher = more signal.
The nature of assay [8]: FRG1 promoter luciferase signal modulators, primary screen, FRG1 inhibition for FSHD, cell-based, C2C12 myotubes, firefly/Renilla luciferase, luminescence (AID 1084). The following applies: higher = more signal, called active from +8 up or from −8 down.
Assay [9] can be described thus: binders of probe aFST on microarray, primary screen, stem cell growth factor project, biochemical, small-molecule microarray, fluorescence 635/667 (AID 1086).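 Further: score merges 667 nm fluorescence with signal-to-noise of each printed compound spot.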 The following applies: higher = more signal.
A short description of assay [10]: binders of probe aHhip on microarray, primary screen, stem cell growth factor project, biochemical, small-molecule microarray, fluorescence 635/667 (AID 1087).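 Further: score merges spot fluorescence at 667nm with spot signal to noise ratio.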 The following applies: higher = more signal.

Each structure is given as a SMILES string. The source made the active and inactive calls.

Chain of Neurogenic locus notch homolog protein 2 (Homo sapiens) (Q04721 whole entry, looked up, canonical isoform): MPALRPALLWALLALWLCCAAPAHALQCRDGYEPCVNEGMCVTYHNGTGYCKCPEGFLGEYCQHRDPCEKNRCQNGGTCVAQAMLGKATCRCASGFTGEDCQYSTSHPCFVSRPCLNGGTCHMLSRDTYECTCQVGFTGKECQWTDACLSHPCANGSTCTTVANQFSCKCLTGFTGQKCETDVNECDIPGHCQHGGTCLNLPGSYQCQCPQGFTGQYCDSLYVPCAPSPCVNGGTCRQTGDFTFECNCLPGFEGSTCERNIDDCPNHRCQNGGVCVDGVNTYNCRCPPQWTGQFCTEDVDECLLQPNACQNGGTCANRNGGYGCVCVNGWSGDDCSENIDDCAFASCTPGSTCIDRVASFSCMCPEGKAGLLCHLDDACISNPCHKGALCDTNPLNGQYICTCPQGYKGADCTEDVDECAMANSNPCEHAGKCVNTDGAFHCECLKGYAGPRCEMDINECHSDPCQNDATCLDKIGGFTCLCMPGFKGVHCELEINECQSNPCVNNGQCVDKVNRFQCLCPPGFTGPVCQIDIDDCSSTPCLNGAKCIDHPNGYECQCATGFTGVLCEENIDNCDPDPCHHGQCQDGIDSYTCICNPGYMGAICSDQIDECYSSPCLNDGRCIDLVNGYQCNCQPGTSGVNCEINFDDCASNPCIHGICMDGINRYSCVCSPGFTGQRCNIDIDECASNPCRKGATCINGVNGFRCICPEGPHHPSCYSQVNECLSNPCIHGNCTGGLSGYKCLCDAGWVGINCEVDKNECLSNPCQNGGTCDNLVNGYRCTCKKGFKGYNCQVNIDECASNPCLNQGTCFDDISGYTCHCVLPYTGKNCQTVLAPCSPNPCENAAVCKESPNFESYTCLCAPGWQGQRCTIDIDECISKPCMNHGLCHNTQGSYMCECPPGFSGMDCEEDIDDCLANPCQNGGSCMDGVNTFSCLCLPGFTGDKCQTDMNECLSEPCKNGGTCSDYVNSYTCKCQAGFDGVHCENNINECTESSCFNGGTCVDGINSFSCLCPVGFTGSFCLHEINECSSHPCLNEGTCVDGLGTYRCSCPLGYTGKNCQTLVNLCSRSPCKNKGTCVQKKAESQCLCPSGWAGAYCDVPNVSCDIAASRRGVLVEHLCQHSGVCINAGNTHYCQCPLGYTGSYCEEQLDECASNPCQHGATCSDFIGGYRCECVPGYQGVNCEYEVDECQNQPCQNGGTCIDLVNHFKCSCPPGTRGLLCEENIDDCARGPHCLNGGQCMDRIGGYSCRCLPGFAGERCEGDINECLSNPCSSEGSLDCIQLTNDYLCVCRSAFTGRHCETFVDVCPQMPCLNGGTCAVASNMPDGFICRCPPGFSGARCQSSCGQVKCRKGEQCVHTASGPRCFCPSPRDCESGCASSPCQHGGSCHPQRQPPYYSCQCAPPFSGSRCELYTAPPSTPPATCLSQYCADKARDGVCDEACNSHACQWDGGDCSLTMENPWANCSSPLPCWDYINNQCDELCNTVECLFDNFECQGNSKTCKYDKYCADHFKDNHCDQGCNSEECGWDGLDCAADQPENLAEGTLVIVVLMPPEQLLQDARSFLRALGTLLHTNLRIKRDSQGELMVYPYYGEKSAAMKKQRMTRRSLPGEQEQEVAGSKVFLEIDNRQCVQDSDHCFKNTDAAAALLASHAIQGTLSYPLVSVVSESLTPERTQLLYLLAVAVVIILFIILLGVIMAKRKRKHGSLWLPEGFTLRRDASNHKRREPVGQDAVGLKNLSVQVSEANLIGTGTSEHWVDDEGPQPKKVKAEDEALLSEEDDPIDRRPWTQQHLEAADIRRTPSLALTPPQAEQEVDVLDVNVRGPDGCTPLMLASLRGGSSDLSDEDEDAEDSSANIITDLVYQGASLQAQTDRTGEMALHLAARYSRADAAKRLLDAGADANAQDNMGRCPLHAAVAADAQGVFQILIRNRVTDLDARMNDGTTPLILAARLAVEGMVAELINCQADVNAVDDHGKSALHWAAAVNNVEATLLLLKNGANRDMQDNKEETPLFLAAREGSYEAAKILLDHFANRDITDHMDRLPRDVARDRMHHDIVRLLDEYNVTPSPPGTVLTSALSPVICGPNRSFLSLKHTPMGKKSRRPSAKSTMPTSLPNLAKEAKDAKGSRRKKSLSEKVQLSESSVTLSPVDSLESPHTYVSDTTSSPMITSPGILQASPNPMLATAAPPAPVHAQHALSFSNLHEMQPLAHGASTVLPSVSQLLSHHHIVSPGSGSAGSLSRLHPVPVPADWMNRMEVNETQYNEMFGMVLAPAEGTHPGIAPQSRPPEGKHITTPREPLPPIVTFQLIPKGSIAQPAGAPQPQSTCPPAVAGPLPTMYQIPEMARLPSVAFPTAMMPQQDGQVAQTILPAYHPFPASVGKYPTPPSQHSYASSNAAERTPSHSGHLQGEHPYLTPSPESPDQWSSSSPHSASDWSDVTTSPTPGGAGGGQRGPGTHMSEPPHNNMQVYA
Chain of Pro-neuregulin-1, membrane-bound isoform (Homo sapiens) (Q02297 whole entry, looked up, the tested form may be a part, canonical isoform): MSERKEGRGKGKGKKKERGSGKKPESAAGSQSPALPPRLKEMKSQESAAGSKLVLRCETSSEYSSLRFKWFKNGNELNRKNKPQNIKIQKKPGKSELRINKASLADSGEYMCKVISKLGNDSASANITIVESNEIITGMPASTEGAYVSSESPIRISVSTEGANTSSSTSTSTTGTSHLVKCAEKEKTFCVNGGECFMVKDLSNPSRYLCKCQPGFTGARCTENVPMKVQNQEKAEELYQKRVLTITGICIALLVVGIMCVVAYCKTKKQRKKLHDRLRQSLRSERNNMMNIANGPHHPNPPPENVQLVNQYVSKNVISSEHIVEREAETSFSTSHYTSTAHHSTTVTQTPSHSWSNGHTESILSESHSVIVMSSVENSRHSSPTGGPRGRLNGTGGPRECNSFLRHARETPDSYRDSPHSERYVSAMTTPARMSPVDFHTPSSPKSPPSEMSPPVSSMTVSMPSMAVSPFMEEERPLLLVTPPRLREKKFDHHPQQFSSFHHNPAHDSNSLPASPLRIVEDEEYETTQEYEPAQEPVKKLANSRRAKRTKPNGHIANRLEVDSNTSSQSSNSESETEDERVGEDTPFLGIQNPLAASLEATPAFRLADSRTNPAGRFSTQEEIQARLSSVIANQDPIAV

As to `COc1ccc([Si](C)(C)[C@H]2[C@H](CCn3cc([C@H](O)c4ccccc4)nn3)O[C@@]3(C(=O)N(C)c4ccccc43)[C@@H]2C)cc1`, the composite z-score was 0.0044 in assay [1]; 0.165 in [2]; -0.0418 in assay [3]; -0.209 in assay [4]; -0.623 in assay [5]; 0.104 in [6]. Further, the results for the composite z-score in [7], in [9] and in [10] were 0.553, -0.619 and -0.199, respectively. Besides, in assay [8], the z-score was -1.36 (inactive).
For the molecule `COCCOC(=O)N1C(=O)[C@@]2(c3cc(C#CC4(O)CCCCCC4)ccc31)[C@H](C(=O)Nc1nc3ccccc3s1)[C@H]1C(=O)O[C@H](c3ccccc3)[C@H](c3ccccc3)N1[C@@H]2c1ccccc1OCCO`, the composite z-score was 0.184 in assay [1]; 1.29 in assay [2]; -0.0503 in [3]; 0.94 in assay [4]; 1 in assay [5]; 1.54 in assay [6]. The composite z-score in [7] was 1.29; in assay [9], 0.461; in [10], -0.0618. The z-score in assay [8] is 1.86 (inactive).
Regarding `CC=CC(O)C1C=CC2C(=O)N(C)C(=O)C2N1N(c1ccccc1)c1ccccc1` (stereo not given), the composite z-score in [1] was -0.108; in assay [2] it was 0.273; in [3] it was -0.0567; in assay [4], 0.367; in [5], 1.44; in [6], 0.837. Further, the composite z-score was 1.12 in assay [7], -0.132 in assay [9] and -0.201 in [10]. In addition, in [8], the z-score was 0.621 (inactive).
For `O=C(O)[C@@]1(CCS(=O)(=O)c2ccccc2)N=C(c2ccc(OCCCO)cc2)O[C@H]1c1ccccc1`, the composite z-score in assay [1] was 0.132; in [2], -0.0272; in assay [3], 0.0654; in assay [4] it was -0.029; in assay [5], 0.604; in assay [6], 1.62. Besides, the composite z-score in [7] is 1.06; in [9], 0.38; in assay [10], -0.0994. In assay [8], the z-score is 2.18 (inactive).
Regarding `Cc1ccc(S(=O)(=O)N2C[C@@H](C(=O)O)[C@H](Sc3ccccc3)C[C@H]2c2ccccc2)cc1`, the composite z-score in assay [1] worked out at 0.265; in assay [2], 0.57; in assay [3], 0.172; in assay [4], 1.15; in assay [5] it was 1.61; in assay [6] it was 1.3. Besides, the composite z-score was 1.12 in [7], 1.56 in assay [9] and -0.34 in assay [10]. The z-score in assay [8] was -2.97 (inactive).
Turning to `O=C1C2C=CC(C(O)c3c(F)cccc3Cl)N(Nc3ccccc3F)C2C(=O)N1c1ccccc1` (stereo not given), the composite z-score in assay [1] came out at 0.472; in assay [2] it was 0.374; in assay [3], 0.11; in [4], 0.574; in [5], 1.65; in assay [6] it was 1.37. For the same molecule, the composite z-score in [7] came out at 1.15; in assay [9], 1.04; in assay [10], 0.113. Moreover, the z-score in assay [8] is -3.2 (inactive).
Consider `CC(C)[Si](C#CCCCC#N)(Oc1ccccc1Br)C(C)C`, for which the composite z-score in assay [1] is -0.517; in [2], 0.14; in [3], -0.182; in assay [4] it was 0.151; in [5], 0.266; in [6], 0.151. Moreover, the results for the composite z-score in [7], in assay [9] and in assay [10] were 0.204, 0.155 and 0.316, respectively. Besides, in assay [8], the z-score is 0.382 (inactive).
Regarding `CO[C@H]1O[C@H](CO)[C@@H](OC(=O)Nc2ccccc2)[C@@H]2OC(=O)[C@@H](Cc3ccc4ccccc4c3)C/C=C/C[C@H](Cc3ccc4ccccc4c3)C(=O)O[C@@H]12`, the composite z-score is 0.0395 in assay [1]; 0.821 in assay [2]; 0.126 in assay [3]; 0.908 in assay [4]; 0.336 in assay [5]; 0.915 in assay [6]. Moreover, the composite z-score in [7] is 0.965; in assay [9], 0.316; in assay [10] it was -0.191. Also, the z-score in assay [8] is -1.62 (inactive).
Turning to `C#CCN1[C@@H](Cc2ccc(O)cc2)C(=O)O[C@H](Cc2ccccc2)[C@@H]1/C=C/C1CC1`, the composite z-score was -0.353 in assay [1]; 0.336 in assay [2]; -0.142 in assay [3]; 0.199 in [4]; -0.586 in assay [5]; -0.37 in assay [6]. For the same molecule, the composite z-score in [7] was 0.207; in assay [9], 0.0959; in [10], -0.279. Also, the z-score in assay [8] was -3.33 (inactive).
On to `CCOC(=O)C1=C[C@@H](C(C)C)N(S(=O)(=O)c2ccc(C)cc2)[C@H]1c1ccccc1F`, for which the composite z-score in [1] was -0.487; in [2], 0.267; in [3], -0.0924; in assay [4] it was 0.817; in assay [5] it was 1.65; in assay [6] it was 1.23. Further, the composite z-score is 1.1 in [7], 0.904 in assay [9] and -0.305 in assay [10]. For the same molecule, the z-score in [8] is -1.83 (inactive).
Take `C[N+](C)(C)CCCC[C@@H]1NC(=O)[C@@H]2C[C@H](C(=O)NCCCCCCNC(=O)CS)[C@H](c3ccc(O)cc3)N2C1=O`: the composite z-score in assay [1] is 0.973; in [2], -0.951; in [3], -0.193; in [4], 0.0372; in assay [5], -1.41; in assay [6], 0.801. Besides, the composite z-score in assay [7] is 1.47; in assay [9], -0.622; in assay [10], 0.235. Besides, the z-score in assay [8] is -0.338 (inactive).
On to `CN1C(=O)C2C=CC(C(O)c3ccccc3)N(N3CCCCC3)C2C1=O` (stereo not given), for which the composite z-score was -0.239 in assay [1]; 0.876 in assay [2]; 0.054 in [3]; 1.02 in assay [4]; 1.42 in assay [5]; 1.62 in assay [6]. Also, the composite z-score is 1.02 in [7], 0.406 in [9] and -0.0346 in assay [10]. The z-score in assay [8] was -1.13 (inactive).
Take `COC(=O)[C@@]1(Cc2ccccc2)[C@H]2c3cc(C(=O)N4CCCC4)n(Cc4ccc(O)c(OC)c4)c3C[C@H]2CN1C(=O)c1ccccc1`: the composite z-score is 0.528 in assay [1]; -0.162 in [2]; 0.185 in assay [3]; 0.0854 in assay [4]; 1.53 in assay [5]; 1.66 in assay [6]. For the same molecule, the composite z-score was found to be 1.39 in assay [7], 1.04 in [9] and 0.651 in [10]. Besides, in assay [8], the z-score was -0.433 (inactive).
Turning to `C=C(C)[C@@H]1CC=C(C(O)C2C=CC3C(=O)NC(=O)C3N2Nc2ccc(Cl)cc2Cl)CC1` (stereo not given in full), the composite z-score in assay [1] is 0.917; in [2] it was 0.403; in assay [3], 0.0095; in [4] it was 0.117; in assay [5] it was 1.42; in assay [6], 1.35. For the same molecule, the composite z-score in assay [7] was 0.953; in [9], 1.2; in [10], -0.0645. In addition, the z-score in [8] is 1.3 (inactive).
Turning to `O=C1[C@H]2C=C(Br)[C@H](C[C@@H]2OCCCCCCO)[C@@]12CO2`, the composite z-score in [1] is 0.125; in assay [2], 0.629; in [3], -0.0443; in assay [4], -0.0632; in assay [5] it was -0.565; in [6] it was -0.429. Further, the figures for the composite z-score in [7], in [9] and in [10] were -0.394, 0.0363 and 0.122, respectively. Besides, the z-score in assay [8] was -0.0205 (inactive).
On to `O=C1N(CCS(=O)(=O)c2ccccc2)c2ccccc2[C@@H]2OC(c3ccc(OCCCO)cc3)=N[C@]12Cc1ccccc1`, for which the composite z-score in assay [1] is -0.0695; in assay [2], 0.437; in [3] it was -0.165; in assay [4], 0.307; in [5], 0.849; in assay [6], 1.38. Besides, the results for the composite z-score in assay [7], in [9] and in assay [10] were 1.29, 0.57 and -0.156, respectively. For the same molecule, the z-score in assay [8] is -4.02 (inactive).
As to `CCOC(=O)C1=CC[C@H]2C(=O)N(c3ccccc3)C(=O)[C@@H]12`, the composite z-score is -0.368 in [1]; 0.606 in assay [2]; 0.05 in [3]; 1.07 in [4]; 1.61 in [5]; 1.37 in assay [6]. In addition, the composite z-score is 1.32 in [7], 0.743 in assay [9] and -0.0237 in assay [10]. Moreover, in [8], the z-score was -0.775 (inactive).
